Consider 62 sequences from article PMC7819943, “Rice protein-binding microarrays: a tool to detect cis-acting elements near promoter regions in rice”.

Over roughly 68,000 sequences, “fluorescence intensity (a.u.)” has its median near 9,100; the highest 2% begin near 16,000. This is one part of a sample in which the highest values are shown more often than they occur.

Sequence of OsWRKY34 (Q0JBA9 entry or part of it): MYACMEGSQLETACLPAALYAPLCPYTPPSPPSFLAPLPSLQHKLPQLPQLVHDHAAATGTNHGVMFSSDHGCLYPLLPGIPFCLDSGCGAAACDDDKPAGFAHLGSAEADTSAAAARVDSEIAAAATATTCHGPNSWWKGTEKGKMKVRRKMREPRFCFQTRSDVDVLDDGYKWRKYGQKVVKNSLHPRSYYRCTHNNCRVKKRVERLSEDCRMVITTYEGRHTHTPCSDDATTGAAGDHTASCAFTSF

In this experiment the target is OsWRKY34 (Oryza sativa, UniProt Q0JBA9 1-250). The experiment can be described thus: protein-binding microarray (RPBM); PBS, 2% BSA, 51.3 ng/ul salmon testes DNA, 50 uM zinc acetate, 200 nM TF, 25 C, 1 h; high values mean tight binding. To be noted: protein: recombinant; tags: N-terminal polyhistidine and DsRed monomer fusion (pET32a); label: CyDye5-dUTP incorporated in the synthesized complementary strand; 3' TTTTT single-stranded linker to array surface; dsDNA, one strand shown. Summed up:
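The binding signal for each feature is its fluorescence intensity in arbitrary units. An Axon 4000B scanner was used to read a custom Agilent array that had been made double-stranded with Cy5-dUTP primer extension, blocked with 2% BSA, incubated at 25 °C for 1 h with 200 nM protein in PBS, 2% BSA, salmon testes DNA and 50 µM zinc acetate, and washed. The protein was an N-terminal polyhistidine–DsRed transcription factor fusion from E. coli BL21-CodonPlus, purified on Ni–NTA.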
Turning to “ACAGCTTAAAATTTCCTCCTCCGCCCAAAAACCCTCTCGACGGAGTCACCTAGTGCAG”, the binding signal is 24300 fluorescence intensity (a.u.).

On to “CCCGAACCCACCACCTCCGCCCATTTCCGCCTCCTCTCGACGGAGTCACCTAGTGCAG”, for which the binding signal was 9190 fluorescence intensity (a.u.).

For “CCAAACCCAACCCTCGACGCCAATTAAACACCAATTTTCTCGGAGTCACCTAGTGCAG”, the binding signal is 8920 fluorescence intensity (a.u.).

Take “CCTTGACAGATTAATCCTACGTTTTGACCCCATATGTTTTCGGAGTCACCTAGTGCAG”: the binding signal is 8880 fluorescence intensity (a.u.).

With “CTTGTAGCTGTAATTCCCTATTGTTGTTTTTCGGTACTGTCGGAGTCACCTAGTGCAG”, the binding signal is 13200 fluorescence intensity (a.u.).

Turning to “TCGCAAGAGTTGTTGAAAGTTGACCAGCATATTGAGGCCCCGGAGTCACCTAGTGCAG”, the binding signal was 8130 fluorescence intensity (a.u.).

“GTCTCATTCTTCTTATTTCCATTTTTTTTTTCTCTCAAAACGGAGTCACCTAGTGCAG”: the binding signal is 11100 fluorescence intensity (a.u.).

For the sequence “TTCCTTTTTCATCTTCTTTTCACATTTTTTCTTTATTTTTCGGAGTCACCTAGTGCAG”, the binding signal was 12400 fluorescence intensity (a.u.).

On to “TCTCAATTGCACCTCATTTAATCCTCATTTTTCATCTTTTCGGAGTCACCTAGTGCAG”, for which the binding signal was 11800 fluorescence intensity (a.u.).

With “CACACACACCGATCTTTTCATTCATTCTTTTCTTTCTTTTCGGAGTCACCTAGTGCAG”, the binding signal is 18700 fluorescence intensity (a.u.).

As for “TCTCTTTTCTCATTTTTTCGCTTGCCACATCATTTTCTATCGGAGTCACCTAGTGCAG”, the binding signal was 9600 fluorescence intensity (a.u.).

Turning to “GCCTATTCTTTTCGCCACCGCTATCGCCACACATCACGGACGGAGTCACCTAGTGCAG”, the binding signal is 17500 fluorescence intensity (a.u.).

Consider “ACTCACCTCTCTCATCTTTCGTGCACACATTTTTCAATTTCGGAGTCACCTAGTGCAG”, for which the binding signal was 17700 fluorescence intensity (a.u.).

“CAACACATCTCTTGCATTTTTTTTTCTTTGCATTCTCATTCGGAGTCACCTAGTGCAG”: the binding signal is 8200 fluorescence intensity (a.u.).

In the case of “ACTCACTTCAAAATTTTCACATCCTCTCTCATCATTTTTTCGGAGTCACCTAGTGCAG”, the binding signal is 11100 fluorescence intensity (a.u.).

Turning to “AGACATTCTCCATTTTCTTTCTTCTCTTCACTCACACTCACGGAGTCACCTAGTGCAG”, the binding signal is 8800 fluorescence intensity (a.u.).

For “ACAACTCACTCTCTTCATTTTCCATTCTCGTGCTTTTCAACGGAGTCACCTAGTGCAG”, the binding signal is 16600 fluorescence intensity (a.u.).

Consider “TTCTTTGGATTTGATTGGTGCCGCCTTTTTTCGCTATTGACGGAGTCACCTAGTGCAG”, for which the binding signal is 15600 fluorescence intensity (a.u.).

“TCCTCTTCTTTTCTCTCCCTCCGCCACTCGACGCCCAACCCGGAGTCACCTAGTGCAG”: the binding signal is 9310 fluorescence intensity (a.u.).

With “TCGATTCCGGCGTGCGAATTCCTCCACCTCGCCGCCGCCGCGGAGTCACCTAGTGCAG”, the binding signal is 8810 fluorescence intensity (a.u.).

For the sequence “TTCCTGTTCCTGCAAGAAAACGCTCATCCTCTTGCTTTTTCGGAGTCACCTAGTGCAG”, the binding signal is 9650 fluorescence intensity (a.u.).

In the case of “AGGCCTCCACGGCTCCACCTCCTTCCGCTTTCGCCTATCCCGGAGTCACCTAGTGCAG”, the binding signal was 10000 fluorescence intensity (a.u.).

For the sequence “AAAGTGCCGTATTTTTGTGTTTCTGTTGTAGTGGTAATTACGGAGTCACCTAGTGCAG”, the binding signal was 12000 fluorescence intensity (a.u.).

On to “TGGGTTGTGGCAGTGTCTTATAAGGCTATATTAAGTCTATCGGAGTCACCTAGTGCAG”, for which the binding signal was 8060 fluorescence intensity (a.u.).

“TTGCTGTCTTGCGTGTTCATGCTGCCCCGCGGGCGTTGAGCGGAGTCACCTAGTGCAG”: the binding signal was 9010 fluorescence intensity (a.u.).

For the sequence “TACCAACATTGTAGCAACAGATTCATCTCTCTTTTTTTTTCGGAGTCACCTAGTGCAG”, the binding signal is 18100 fluorescence intensity (a.u.).

With “GTGACCCAACATTCAGATTCATCTTTTTTTTTCACCTTCTCGGAGTCACCTAGTGCAG”, the binding signal was 11300 fluorescence intensity (a.u.).

Consider “TTTTCATTGTGTTGTAGCCAACAGCCACATTGTTTTCTTTCGGAGTCACCTAGTGCAG”, for which the binding signal was 8080 fluorescence intensity (a.u.).

For the sequence “AGTCACGAATCAAACAACCCCTTAAACTGTATTTGATTGTCGGAGTCACCTAGTGCAG”, the binding signal was 8060 fluorescence intensity (a.u.).

In the case of “TGTTCTACTTGGCTGTCTCATACTTTTTTTATTTCTCTCTCGGAGTCACCTAGTGCAG”, the binding signal was 11200 fluorescence intensity (a.u.).

Regarding “ACTCTCTCTCTCTCTCTGCTTCTTCTTGTGTTGTGCTTGTCGGAGTCACCTAGTGCAG”, the binding signal was 9800 fluorescence intensity (a.u.).

As to “AGCGATACTCTACTGCTACCTTGTCCCAACATGCTGGGCTCGGAGTCACCTAGTGCAG”, the binding signal was 8260 fluorescence intensity (a.u.).

As for “TCTCTGCTTCTCGTTGTTCTTGGTTGGTTGTTGTTGTAGACGGAGTCACCTAGTGCAG”, the binding signal is 19400 fluorescence intensity (a.u.).

As to “GCGGTGGTGGACAGTCCCAGACTGACTTGTGGTGGGGACTCGGAGTCACCTAGTGCAG”, the binding signal was 9560 fluorescence intensity (a.u.).

As for “TGGTTCTTGCTCTTGTTCTTGCTGCTGCTGCTTTTGCTCTCGGAGTCACCTAGTGCAG”, the binding signal is 9380 fluorescence intensity (a.u.).

Turning to “CTTGGTTTTCTTGATTTCTTGGGTTCTTGGCTACTGGGGCCGGAGTCACCTAGTGCAG”, the binding signal is 9490 fluorescence intensity (a.u.).

Consider “GGCTGGGGTGGGCTCTACTTGACAGACTGATACTCCTACTCGGAGTCACCTAGTGCAG”, for which the binding signal is 19600 fluorescence intensity (a.u.).

For the sequence “GCTATGAGATTTATATATTTTTTTGTCCTGGGCTTCTTTTCGGAGTCACCTAGTGCAG”, the binding signal is 9510 fluorescence intensity (a.u.).

“CATGTCTATCTTTCTACTATTTATTTTTTTTTGGCAGAGACGGAGTCACCTAGTGCAG”: the binding signal is 12700 fluorescence intensity (a.u.).

In the case of “GGGTTCTTGGCTACTGGGGCTGTCTCTCTATCTTTCTTGACGGAGTCACCTAGTGCAG”, the binding signal was 21600 fluorescence intensity (a.u.).

Regarding “GGCTGGGCTTTTTGGGCTTTCTTTGATCTATATTTTGAGACGGAGTCACCTAGTGCAG”, the binding signal is 18200 fluorescence intensity (a.u.).

On to “CCCACACGCGCTCCATGCATCTCCACCACGCTCCATGTGTCGGAGTCACCTAGTGCAG”, for which the binding signal is 11000 fluorescence intensity (a.u.).

“CCGTCCGCCATTGCAGCTTCGTTGTTCTGTACCTTCTTGCCGGAGTCACCTAGTGCAG”: the binding signal was 10900 fluorescence intensity (a.u.).

On to “CCGGGTCACACATCCCCTCATACTCGGGCCTTGTTTAGTTCGGAGTCACCTAGTGCAG”, for which the binding signal is 8740 fluorescence intensity (a.u.).

In the case of “TACTGCCTCTCTCTGACCCCATTGACCAACTCCGTTGACCCGGAGTCACCTAGTGCAG”, the binding signal is 15800 fluorescence intensity (a.u.).

With “AGATGGATGCTCTGCCCGCCGCCCTACCACCCTCTGCCATCGGAGTCACCTAGTGCAG”, the binding signal is 8030 fluorescence intensity (a.u.).

On to “GTCTTTTCTTCAAGGTTATCTTTTTTGTCCCTTTTTTATTCGGAGTCACCTAGTGCAG”, for which the binding signal was 15200 fluorescence intensity (a.u.).

As to “TCATATTGTACCTTCCACTTTTATTCTTTTAAAGCCTATACGGAGTCACCTAGTGCAG”, the binding signal was 9560 fluorescence intensity (a.u.).

For “AGGCGCTCCATAGGCCTCGTCATCTTCACAGTCACACACCCGGAGTCACCTAGTGCAG”, the binding signal is 11200 fluorescence intensity (a.u.).

With “GCTGCCTATTCCATACAAATTTCGTAGGTTCATTTCCAACCGGAGTCACCTAGTGCAG”, the binding signal was 10000 fluorescence intensity (a.u.).

For “CATCTACGTGCTCTCTTTGGTTGGGGTGTTCTTGCTGCTACGGAGTCACCTAGTGCAG”, the binding signal was 17700 fluorescence intensity (a.u.).

For the sequence “TTTGGGGTGTGTTTTTGTCTAGAGGTAAAGTTTTTAAAGTCGGAGTCACCTAGTGCAG”, the binding signal was 10600 fluorescence intensity (a.u.).

As for “CTTCTTCGGATCACTCGGTTGGTTTCTTGGTTTCTTGGTTCGGAGTCACCTAGTGCAG”, the binding signal is 13000 fluorescence intensity (a.u.).

Regarding “CGTGTTGGGGTTCTCTTCCTGCTGCTTTGGCCACCTGGGACGGAGTCACCTAGTGCAG”, the binding signal is 12500 fluorescence intensity (a.u.).

Regarding “ATGAATTAGGTGTGGTTCTCTTTAATCTGTTATTAGTCATCGGAGTCACCTAGTGCAG”, the binding signal is 11000 fluorescence intensity (a.u.).

Turning to “ATTGGTCGTCTTGCTGAGCTCTCGTACTTGGATCTCTCTACGGAGTCACCTAGTGCAG”, the binding signal was 11100 fluorescence intensity (a.u.).

“TAGATCTCTTGCTTTGGGTGTTGTTTGCTCTAGGTGTTCTCGGAGTCACCTAGTGCAG”: the binding signal is 8250 fluorescence intensity (a.u.).

Regarding “GATATTGGAGGTGCATCTGTTAGGGTTCGGGTTCTCTCTACGGAGTCACCTAGTGCAG”, the binding signal was 16700 fluorescence intensity (a.u.).

In the case of “GTCGTCGTCTTCGTCTCGAGTTCTTGGTTGGTTGGATCTACGGAGTCACCTAGTGCAG”, the binding signal was 19400 fluorescence intensity (a.u.).

Take “TCTAGGTTCTGTTCTATTCGGTTCTAGGTTATCATATTTTCGGAGTCACCTAGTGCAG”: the binding signal was 12100 fluorescence intensity (a.u.).

As for “GACTATAGAGGCTTTGTTTGTTTGGGGTGTGTTTTTGTCTCGGAGTCACCTAGTGCAG”, the binding signal was 17200 fluorescence intensity (a.u.).

Consider “TTCACTATTGGGTGTTTTTGTCTCGATTCACCTTCATCGTCGGAGTCACCTAGTGCAG”, for which the binding signal is 8840 fluorescence intensity (a.u.).
